This assay has as its system firefly luciferase (FLuc). The assay is described as follows: residual bioluminescent signal relative to negative (DMSO) control; higher = less interference (more residual luciferase signal). How it is done:
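Purified luciferase (FLuc 10 nM + 10 uM D-luciferin; NLuc 10 pM + 10 uM furimazine; RLuc 50 pM + 2 uM coelenterazine) in 384-well plates; metal salt pre-incubated with enzyme 10 min at RT, substrate added and luminescence read after 10 min. Signal normalised to plate DMSO negative control (% N_VALUE = x/mean neg *100); triplicate wells at 0.01, 1 and 5 mM salt.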

Where [1] appears, read: metal salt concentration 0.01 mM, HEPES conditions (100 mM HEPES, 5 mM MgSO4, 10 uM ATP, pH 7.5).
Where [2] appears, read: metal salt concentration 0.01 mM, screening conditions (0.5 mM Tris, 50 mM glycine, 0.5 mM EDTA, 5 mM MgSO4, 10 uM ATP, pH 7.6).
Setting [3] is: metal salt concentration 1 mM, HEPES conditions (100 mM HEPES, 5 mM MgSO4, 10 uM ATP, pH 7.5).
[4] abbreviates: metal salt concentration 1 mM, screening conditions (0.5 mM Tris, 50 mM glycine, 0.5 mM EDTA, 5 mM MgSO4, 10 uM ATP, pH 7.6).
The mark [5] stands for this setting: metal salt concentration 5 mM, HEPES conditions (100 mM HEPES, 5 mM MgSO4, 10 uM ATP, pH 7.5).
Setting [6] is: metal salt concentration 5 mM, screening conditions (0.5 mM Tris, 50 mM glycine, 0.5 mM EDTA, 5 mM MgSO4, 10 uM ATP, pH 7.6).

± gives the standard deviation of the averaged measurements.

As to `O=C([O-])[O-].[Cs+].[Cs+]` [caesium carbonate], the residual bioluminescent signal was found to be 85.2 ± 14% under setting [1]; 93.8 ± 6.3% under setting [2]; 91.6 ± 14% under setting [3]; 103 ± 2.9% under setting [4]; 79.4 ± 4.7% under setting [5]; 56.2 ± 6.8% under setting [6].

Turning to `[Cl][Pt-2]([Cl])([Cl])[Cl].[K+].[K+]` [potassium tetrachloroplatinate(II)], the residual bioluminescent signal turned out to be 85 ± 8% under setting [1]; 87.9 ± 6.2% under setting [2]; 3.8 ± 0.62% under setting [3]; 0.659 ± 0.66% under setting [4]; 1.09 ± 0.23% under setting [5]; 0.343 ± 0.12% under setting [6].

With `O=C([O-])[O-].[K+].[K+]` [potassium carbonate], the residual bioluminescent signal reads like this: under setting [1], 84.3 ± 17%; under setting [2], 81.3 ± 3%; under setting [3], 83.9 ± 16%; under setting [4], 85.8 ± 6.4%; under setting [5], 67.9 ± 15%; under setting [6], 49.2 ± 8.7%.

Consider `O=S(=O)([O-])[O-].[Fe+2]` [iron(II) sulfate], for which the residual bioluminescent signal under setting [1] stood at 10.5 ± 3.6%; the residual bioluminescent signal under setting [2] came out at 109 ± 9.9%; the residual bioluminescent signal under setting [3] was 1.09 ± 0.23%; the residual bioluminescent signal under setting [4] is 0.237 ± 0.14%; the residual bioluminescent signal under setting [5] worked out at 1.22%; the residual bioluminescent signal under setting [6] worked out at 0.237 ± 0.21%.

For the origin of these results see the supplement of paper PMC11628255, “Interference of metal ions on the bioluminescent signal of firefly, Renilla, and NanoLuc luciferases in high-throughput screening assays” (Frontiers in Chemistry, 2024).
